# According to ChEMBL document CHEMBL3988442, “University of Dundee, Small-Polar-MMV Screening Library” (2021):
# The whole screen tested about 68,000 compounds, of which about 25 (0.04%) showed an effect of 50% or more. Many of the other results were omitted from the sample, so strong results are more common in it than they were.
# Biological target: T1, Methionyl-tRNA synthetase, putative (Leishmania donovani (strain BPK282A1)) (UniProt E9BF75)
# T1 sequence (whole entry): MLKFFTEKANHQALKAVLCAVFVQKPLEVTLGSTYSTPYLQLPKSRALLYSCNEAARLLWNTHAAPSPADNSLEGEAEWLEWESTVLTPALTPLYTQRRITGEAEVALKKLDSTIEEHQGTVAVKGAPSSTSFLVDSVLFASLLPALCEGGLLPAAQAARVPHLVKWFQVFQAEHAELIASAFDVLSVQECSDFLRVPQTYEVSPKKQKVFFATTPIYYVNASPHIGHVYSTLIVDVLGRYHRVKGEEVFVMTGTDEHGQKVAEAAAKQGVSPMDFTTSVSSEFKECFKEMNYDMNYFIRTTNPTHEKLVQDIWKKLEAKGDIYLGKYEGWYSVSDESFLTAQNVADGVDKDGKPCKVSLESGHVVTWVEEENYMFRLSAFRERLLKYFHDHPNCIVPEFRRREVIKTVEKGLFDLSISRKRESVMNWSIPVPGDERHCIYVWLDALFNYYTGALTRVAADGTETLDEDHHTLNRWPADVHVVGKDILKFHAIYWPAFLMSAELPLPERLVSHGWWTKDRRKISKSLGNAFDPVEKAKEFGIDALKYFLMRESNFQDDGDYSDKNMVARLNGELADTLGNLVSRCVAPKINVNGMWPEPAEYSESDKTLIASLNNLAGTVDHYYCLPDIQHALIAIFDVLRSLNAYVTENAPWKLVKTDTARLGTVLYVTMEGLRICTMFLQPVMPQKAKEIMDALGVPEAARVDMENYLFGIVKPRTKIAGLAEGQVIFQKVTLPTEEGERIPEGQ
# Test: Leishmania donovani Methionine tRNA synthetase (LdMetRS):v6. Primary screen assay
# Format: functional
# Design: conc 80 nM, time 150 minutes
row,Structure (SMILES),inhibition [%]
1,CC(C)c1nc(N2CCC(N3CCCC(O)C3)CC2)c2cnn(C)c2n1 (stereo not drawn),14.7
2,Cc1noc(C)c1CN1CC[C@H]2OCC[C@@H](C(=O)NCC3CC3)[C@H]2C1,14.8
3,CCN1C[C@H]2C3(CCN(C(C)=O)CC3)CC[C@@]2(C(=O)N(C)C)C1,1.68
4,CN(C)C(=O)N1CCN(c2ccc3ccc(C(=O)NC4CC4)cn23)CC1,20.2
5,O=C(C[C@@H]1COC[C@H]2CN(Cc3ccc(F)cc3)C[C@@H]12)N1CCCC1,13
6,CNC(=O)[C@@H]1C[C@H]2CN(C(=O)c3ccco3)C[C@H]2N1C(C)C,14.5
7,Cc1ccc(CN2CCN(CC3CC3)[C@@H]3CS(=O)(=O)C[C@@H]32)cc1C,15.6
8,CCCN1CCN(Cc2cccc(OC)c2)[C@H]2CS(=O)(=O)C[C@H]21,12.4
9,Cc1ccc(C(=O)N2C[C@@H](N3CCN(C)CC3)[C@H]3OCCC[C@H]32)cn1,14.1
10,Cc1cnccc1CN(C)C(=O)c1ccc(Cn2cnnn2)cc1,2.48
11,O=C1[C@H]2CN(S(=O)(=O)c3ccccc3)C[C@H]2CN1Cc1cccnc1,4.19
12,Cc1ccnc(NCCNC(=O)CCNC(=O)c2ccccc2F)c1,34.8
13,CN(CC1CC1)c1ccc2ccc(C(=O)NCCc3ccccc3)cn12,51
14,CN(C)S(=O)(=O)N1CC[C@]2(O)CCN(Cc3cccc(F)c3)C[C@@H]2C1,12.9
15,Cc1ccc(CN2CC[C@H]3CO[C@H](CN(C)C)[C@H]3C2)o1,15.1
16,CCCOc1cc(C)c2c(c1C)C[C@H]([C@H](C)C(=O)O)CC2,2.26
17,Cc1cnn(CCNCc2ccccc2F)c1,13
18,O=C(NCC1CC1)[C@H]1CC[C@@H]2[C@@H](CCN2Cc2ccoc2)O1,10.8
19,Cc1nc([C@@H]2C[C@@H]3CCN(C(=O)Cc4ccsc4)C[C@H]3O2)no1,8.15
20,N#Cc1ccccc1CN1C[C@H]2CC[C@@H]1CN(C(=O)c1cccnc1)C2,15.4
21,CCCN1C[C@H]2CC[C@@H]1CN(C(=O)c1ccc(N(C)CCO)cc1)C2,12.9
22,Cc1nnc([C@H]2C[C@H]3CN(C(=O)Cc4ccc(F)cc4)CC[C@@H]3O2)o1,18.5
23,Cc1ncc(CNc2cnccc2CO)s1,11.8
